Experimental findings from PubChem BioAssay (Tox21) are described below.

“And” between values parts separate entries of the source, which are not always exact repeats. Equal values may be shown once. Results filed as inconclusive are left out. Where a structure was tested more than once in an assay, its records may differ in their call. The source made the active and inactive calls. Unless noted, calls follow the shape of the full dose curve.

Test [1] can be described thus: Nuclear factor erythroid 2-related factor 2/antioxidant responsive element (Nrf2/ARE) small molecule agonists: qHTS cell viability counter screen in human keratinocytes (AID 1919968; active = well fitted cell-killing curve with a large enough effect in the repeat runs; also: nearly all actives have a fitted effect of over 55% in size). In short, it runs like this: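 HaCaT ARE reporter line, 1,500 cells/well; 5 h settle, 37 C/5% CO2; cpd in DMSO pinned; 23 h exposure; CellTiter-Fluor, 1 h; fluorescence.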
For orientation: In qHTS, concentration-response curves come from the screen itself.

A short description of test [2]: Nuclear factor erythroid 2-related factor 2/antioxidant responsive element (Nrf2/ARE) small molecule agonists: luciferase reporter gene qHTS assay in human keratinocytes (AID 1919969). Also: nearly all actives have a fitted effect of over 35% in size. Also: potency is read from the fitted curve at half-maximal effect.
For test [3], the target named is Gonadotropin-releasing hormone receptor (Homo sapiens) (UniProt P30968). Description: Human gonadotropin-releasing hormone receptor (GnRHR) small molecule agonists, calcium flux assay in GnRHR-HEK293 cells (AID 1920063). Also: nearly all actives have a fitted effect of over 35% in size. In short, it runs like this: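 GnRHR-HEK293, 1500 cells/well, 18 h 37 C/5% CO2; Ca dye 1 h 37 C; cpd pinned (DMSO), agonist mode; kinetic FL 480/540, 3 min, 1 s reads; 15 conc, n=3.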
Sequence of Gonadotropin-releasing hormone receptor (Homo sapiens) (P30968 whole entry, looked up): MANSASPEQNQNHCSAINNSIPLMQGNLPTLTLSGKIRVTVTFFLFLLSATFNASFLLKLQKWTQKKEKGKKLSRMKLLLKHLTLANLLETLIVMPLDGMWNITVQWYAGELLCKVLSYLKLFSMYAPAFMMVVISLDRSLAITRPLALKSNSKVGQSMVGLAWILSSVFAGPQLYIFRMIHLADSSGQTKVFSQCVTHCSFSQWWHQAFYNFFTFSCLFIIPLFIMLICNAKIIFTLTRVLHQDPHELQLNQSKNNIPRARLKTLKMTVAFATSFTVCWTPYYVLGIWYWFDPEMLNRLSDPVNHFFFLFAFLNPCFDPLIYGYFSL

Test [4] is described as follows: G protein-coupled receptor (GPCR) small molecule agonists, calcium flux assay: HEK293 wild type cell line counter screen (AID 1920065). The procedure, abridged:
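Kinetic fluorescence at Ex/Em 480/540, recorded every second over 3 min, served as the read-out after compound addition. Each compound was tested at 15 concentrations in triplicate on cells pre-loaded with calcium dye for 1 h.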

The nature of test [5]: p53 small molecule agonists, cell-based qHTS assay with human liver microsomes (AID 1963577).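 Also: p53 response element beta-lactamase reporter cells with liver microsomes plus NADPH.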 In short, it runs like this:
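With metabolic activation: human liver microsomes (0.5 mg/mL final) plus NADPH (0.5 mg/mL final) added alongside compounds to p53RE-bla cells; 16 h 37 C exposure; beta-lactamase read by LiveBLAzer fluorescence.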

Test [6] can be described thus: p53 small molecule agonists, cell-based qHTS assay with rat liver microsomes (AID 1963578). In short, it runs like this:
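Metabolic activation by rat liver microsomes and NADPH, each 0.5 mg/mL final, added right after compounds to p53RE-bla reporter cells (4,000/well, plated 5 h earlier). 16 h at 37 C, then LiveBLAzer substrate for 2 h at room temperature in the dark; fluorescence read-out.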

A short description of test [7]: p53 small molecule agonists, cell-based qHTS assay with human liver microsomes: qHTS cell viability counter screen (AID 1963579). Also: nearly all actives have a fitted effect of over 45% in size. In short, it runs like this: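 Metabolic activation used human liver microsomes and NADPH, both 0.5 mg/mL final, over 16 hours at 37 C on p53RE-bla cells (4,000/well). Cytotoxicity measured by CellTiter-Glo luminescence, 30 min at room temperature.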

Test [8] can be described thus: p53 small molecule agonists, cell-based qHTS assay with rat liver microsomes: qHTS cell viability counter screen (AID 1963580). Also: nearly all actives have a fitted effect of over 45% in size. The procedure, abridged:
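p53RE-bla HCT-116 cells (4,000/well) rested 5 h at 37 C, then given Tox21 compounds in DMSO with rat liver microsomes (0.5 mg/mL final) plus NADPH (0.5 mg/mL final) for 16 h at 37 C. Viability read by CellTiter-Glo luminescence after 30 min at room temperature.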

Test [9] can be described thus: p53 small molecule agonists, cell-based qHTS assay: qHTS cell viability counter screen (AID 1963581). Also: nearly all actives have a fitted effect of over 45% in size. In short, it runs like this: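 HCT-116 p53RE-bla cells, 4,000/well, plated 5 h before compound pin transfer; 16 h at 37 C; bla substrate 2 h RT; then CellTiter-Glo, 30 min RT, luminescence.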
Test [10] deals with 5-hydroxytryptamine receptor 2A (Homo sapiens) (UniProt P28223). Briefly: 5-hydroxytryptamine receptor 2A (HTR2A) small molecule antagonists, cell-based qHTS assay (AID 1963586). Also: nearly all actives have a fitted effect of over 45% in size. The procedure, abridged:
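Antagonist-mode intracellular calcium assay: DOI (4 nM) added after 5 min compound pre-incubation at room temperature to dye-loaded HTR2A-CHO cells. Fluorescence followed for 3 min, sampled every second.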

The target is the same in test [11]. Description: 5-hydroxytryptamine receptor 2A (HTR2A) small molecule agonists, cell-based qHTS assay (AID 1963587). Also: nearly all actives have a fitted effect of over 30% in size. The procedure, abridged: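 HTR2A-CHO cells, plated 18 h at 37 C/5% CO2, dye-loaded 1 h at 37 C; compounds in DMSO added by pin tool (agonist mode). Intracellular calcium flux read as kinetic fluorescence on FDSS over 2 min at 1 s intervals.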
Test [12] addresses Muscarinic acetylcholine receptor M1 (Homo sapiens) (UniProt P11229). Briefly: Cholinergic receptor muscarinic 1 (CHRM1) small molecule antagonists, cell-based qHTS assay (AID 1963588). Also: nearly all actives have a fitted effect of over 40% in size. Also: potency is read from the fitted curve at half-maximal effect. The procedure, abridged: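 CHRM1-CHO calcium-flux assay, antagonist mode. Cells were seeded 18 h, dye-loaded 1 h at 37 C and given compound for 5 min at RT, then acetylcholine was added at 50nM. FDSS fluorescence was read 3 min; 15 concentrations, three runs.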

The target is the same in test [13]. Description: Cholinergic receptor muscarinic 1 (CHRM1) small molecule agonists, cell-based qHTS assay (AID 1963589). Also: nearly all actives have a fitted effect of over 35% in size. In short, it runs like this:
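Human M1 in stable CHO line; 18 h plating, 1 h dye load 37 C; cpd added (agonist mode); Ca2+ fluorescence kinetic read, 1 s intervals; 15 conc, 3 runs.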

Test [14] is described as follows: cAMP Responsive Elements (CRE) small molecule agonists, cell-based qHTS assay (AID 1963590). In short, it runs like this: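 HEK 293T CRE-bla, 2,000 cells/well, 18 h preincubation 37 C/5% CO2; cpds (DMSO) pinned, 3 h; LiveBLAzer B/G FRET substrate, 2 h RT.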
The nature of test [15]: cAMP Responsive Elements (CRE) small molecule antagonists, cell-based qHTS assay (AID 1963591; active = well fitted inhibition curve with a large enough effect in the signal ratio in the repeat runs, not every such curve was filed as active; the % refers to the signal ratio). In short, it runs like this: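 Beta-lactamase reporter read by FRET substrate (LiveBLAzer B/G) after 2 h at room temperature. CRE-bla HEK293T cells had received compound plus 0.25 uM (final) NKH477 for 3 h at 37 °C.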
For test [16], the target named is Beta-2 adrenergic receptor (Homo sapiens) (UniProt P07550). Description: Adrenergic beta2 receptor (ADRB2) small molecule antagonists, cell-based qHTS assay (AID 1963592). Also: series mostly up to about 92 µM; nearly all actives have a fitted effect of over 50% in size. In short, it runs like this:
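Cells (CHO, stable ADRB2 overexpression) incubated 18-20hr at 37C; compounds added from DMSO; agonist mix (1nM isoproterenol, 100uM IBMX, 25uM Ro-20-1724) added; 0.5hr RT; d2-cAMP and anti-cAMP-cryptate added; 1hr RT; 665/615 nm read.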

For test [17] the target is unchanged. Briefly: Adrenergic beta2 receptor (ADRB2) small molecule agonists, cell-based qHTS assay (AID 1963593).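 Also: CHO cells stably overexpressing human ADRB2.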 In short, it runs like this:
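CHO cells stably over-expressing ADRB2 were plated overnight at 37C, then dosed with compounds plus a stimulation mix containing 100uM IBMX and 25uM Ro-20-1724 for 0.5hr at room temperature. cAMP was measured by HTRF competition, 1hr.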

The target in test [18] is D(2) dopamine receptor (Homo sapiens) (UniProt P14416). Description: Dopamine D2 receptor (DRD2) small molecule agonists, cell-based qHTS assay (AID 1963594). Also: nearly all actives have a fitted effect of over 35% in size. The procedure, abridged: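 HEK293 cells stably expressing DRD2 were cultured 24 h at 37 C, then given Ro20-1724 (0.1 mM final) and compounds for 10 min at room temperature. NKH477 (200nM) was then added for 30 min. cAMP was read by HTRF.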
Sequence of D(2) dopamine receptor (Homo sapiens) (P14416 whole entry, looked up): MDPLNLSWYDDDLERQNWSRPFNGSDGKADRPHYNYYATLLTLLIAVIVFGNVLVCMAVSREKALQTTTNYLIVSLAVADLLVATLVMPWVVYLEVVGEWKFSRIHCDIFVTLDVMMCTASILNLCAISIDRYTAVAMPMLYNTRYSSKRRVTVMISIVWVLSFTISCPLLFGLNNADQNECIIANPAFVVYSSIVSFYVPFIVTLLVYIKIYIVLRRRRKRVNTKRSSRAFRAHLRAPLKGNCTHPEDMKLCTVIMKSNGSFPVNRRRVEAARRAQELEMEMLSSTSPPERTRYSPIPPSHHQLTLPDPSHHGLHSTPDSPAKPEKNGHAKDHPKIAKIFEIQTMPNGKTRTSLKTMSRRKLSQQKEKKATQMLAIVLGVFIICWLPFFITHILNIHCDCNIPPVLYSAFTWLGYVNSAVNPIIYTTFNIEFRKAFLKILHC

For test [19] the target is unchanged. Description: Dopamine D2 receptor (DRD2) small molecule antagonists, cell-based qHTS assay (AID 1963595; active = well fitted inhibition curve with a large enough effect in the signal ratio in the repeat runs, with a control signal flat; the % refers to the signal ratio). The procedure, abridged: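 In this cell-based antagonist screen, compounds act for 10 min at room temperature before a 30 min challenge with 12 nM quinpirole and 200 nM NKH477. cAMP is quantified by HTRF competition in DRD2-HEK293 cells containing 0.1 mM Ro20-1724.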

Test [20] can be described thus: p53 small molecule agonists, cell-based qHTS assay (AID 1963582; active = well fitted activation curve with a large enough effect in the signal ratio in the repeat runs, not every such curve was filed as active; the % refers to the signal ratio). The procedure, abridged: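 Reporter line: p53RE-bla. Pre-incubation 5 h, 37 C, 5% CO2; compound (DMSO, pin tool) 16 h, 37 C; B/G FRET substrate 2 h RT; fluorescence intensity read.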

Sequence of Beta-2 adrenergic receptor (Homo sapiens) (P07550 whole entry, looked up): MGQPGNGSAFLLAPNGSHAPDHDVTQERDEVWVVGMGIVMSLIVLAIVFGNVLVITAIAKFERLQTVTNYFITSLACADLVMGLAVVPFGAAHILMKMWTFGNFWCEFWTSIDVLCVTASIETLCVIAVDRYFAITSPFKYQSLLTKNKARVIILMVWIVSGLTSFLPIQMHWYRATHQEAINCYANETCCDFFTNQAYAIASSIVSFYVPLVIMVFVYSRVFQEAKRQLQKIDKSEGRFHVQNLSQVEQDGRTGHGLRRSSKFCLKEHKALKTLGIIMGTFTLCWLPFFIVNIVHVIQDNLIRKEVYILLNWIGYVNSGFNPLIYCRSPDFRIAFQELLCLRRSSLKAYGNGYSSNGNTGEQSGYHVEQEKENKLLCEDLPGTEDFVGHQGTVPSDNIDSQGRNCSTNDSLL
Sequence of Muscarinic acetylcholine receptor M1 (Homo sapiens) (P11229 whole entry, looked up): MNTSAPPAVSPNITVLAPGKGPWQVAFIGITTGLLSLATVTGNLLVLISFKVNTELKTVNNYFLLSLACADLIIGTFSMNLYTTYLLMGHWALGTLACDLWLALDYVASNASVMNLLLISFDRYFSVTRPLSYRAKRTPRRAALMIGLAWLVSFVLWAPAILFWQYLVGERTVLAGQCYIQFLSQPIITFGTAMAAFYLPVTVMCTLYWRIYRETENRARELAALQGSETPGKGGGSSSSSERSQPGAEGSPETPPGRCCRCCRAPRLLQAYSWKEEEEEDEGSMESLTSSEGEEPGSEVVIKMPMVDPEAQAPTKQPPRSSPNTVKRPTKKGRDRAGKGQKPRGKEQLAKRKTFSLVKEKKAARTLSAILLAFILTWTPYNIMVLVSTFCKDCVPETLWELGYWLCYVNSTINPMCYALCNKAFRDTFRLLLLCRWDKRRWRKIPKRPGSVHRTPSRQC
Sequence of 5-hydroxytryptamine receptor 2A (Homo sapiens) (P28223 whole entry, looked up): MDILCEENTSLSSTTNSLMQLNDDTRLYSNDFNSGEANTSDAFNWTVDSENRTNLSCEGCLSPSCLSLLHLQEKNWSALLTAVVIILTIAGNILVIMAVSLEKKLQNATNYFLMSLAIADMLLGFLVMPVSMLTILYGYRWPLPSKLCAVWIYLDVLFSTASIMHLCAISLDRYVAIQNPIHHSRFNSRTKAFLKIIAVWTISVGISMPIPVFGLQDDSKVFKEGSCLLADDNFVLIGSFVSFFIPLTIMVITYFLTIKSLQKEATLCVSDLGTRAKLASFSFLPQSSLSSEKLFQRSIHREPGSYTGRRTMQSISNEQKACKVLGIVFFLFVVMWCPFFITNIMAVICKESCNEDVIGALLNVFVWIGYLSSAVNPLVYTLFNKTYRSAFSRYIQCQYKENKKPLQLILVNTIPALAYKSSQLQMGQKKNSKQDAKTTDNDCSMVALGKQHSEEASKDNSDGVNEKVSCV

On to `CCCOCCO`, for which the Potency result in test [1], in test [2], in test [3], in [4], in test [5] and in test [6] was “inactive” throughout. The Potency entry in test [7], in test [8], in test [9], in test [10], in test [11] and in test [13] was “inactive” in each case. Also, the Potency result in test [14], in test [15], in test [16], in test [17], in [18] and in test [19] was “inactive” throughout. For the same compound, the Potency result in test [12] was “inactive and 12.5 nM (active)”.
With `CNC1(C)C2CCC(C2)C1(C)C` (centres undefined), the Potency result in test [1], in test [2], in test [3], in test [4], in [5] and in test [6] was “inactive” in each case. The Potency result in [7], in test [8], in test [9], in test [20], in test [10] and in test [11] was “inactive” each time. Moreover, the Potency entry in test [12], in [13], in [14], in test [16], in test [17] and in test [18] was “inactive” throughout. Moreover, in [19], the Potency result was “inactive”.
Take `OCC#CCO`: the Potency result in test [1], in test [2], in test [3], in [4], in test [5] and in test [6] was “inactive” throughout. Further, the Potency entry in test [7], in [8], in test [9], in [20], in test [11] and in test [13] was “inactive” in each case. Also, the Potency result in [14], in [15], in test [16], in test [17], in [18] and in [19] was “inactive” in each case. Besides, the Potency in test [12] is 17 µM (active) and inactive.
With `Cc1ccccc1C`, the Potency entry in test [1], in test [2], in test [3], in test [4], in test [5] and in test [6] was “inactive” each time. Further, the Potency result in test [7], in [8], in test [9], in [20], in test [10] and in [13] was “inactive” each time. The Potency entry in test [14], in test [15], in test [16], in [17], in test [18] and in [19] was “inactive” in each case. The Potency in test [12] is 1.5 nM (active).
`CCCCC(CC)COCC1CO1` (centres undefined): the Potency entry in [1], in test [2], in test [3], in test [4], in test [7] and in test [8] was “inactive” each time. The Potency entry in [9], in [10], in test [12], in [13], in [14] and in [15] was “inactive” each time. Besides, the Potency entry in test [16], in test [17] and in [19] was “inactive” throughout.
As for `CC1(C)C(=O)N(Br)C(=O)N1Cl`, the Potency entry in test [1], in test [2], in test [4], in [5], in test [6] and in test [7] was “inactive” each time. In addition, the Potency result in test [8], in test [9], in test [20], in test [10], in test [11] and in test [12] was “inactive” in each case. In addition, the Potency entry in [13], in test [14], in test [15], in test [16] and in test [17] was “inactive” throughout.
Turning to `OCc1ccccc1`, the Potency entry in test [1], in [3], in test [4], in test [7], in test [8] and in test [14] was “inactive” each time. Also, the Potency entry in [16], in test [17] and in test [19] was “inactive” throughout. In test [2], the Potency entry was “inactive and 9.69 µM (active)”.
Take `CC(=O)CC(=O)Nc1ccccc1`: the Potency result in [1], in [2], in [3], in test [4], in [7] and in test [8] was “inactive” in each case. Also, the Potency result in test [9], in [10], in test [11], in test [12], in [13] and in test [14] was “inactive” in each case. The Potency result in [15], in test [16], in test [18] and in [19] was “inactive” in each case.
